PubChem BioAssay (NCI)
The panel holds about 83,000 compounds, 20% with a hit somewhere; the sample as a whole holds those more often.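 Step 1: grow cells in 96-well plates. Step 2: add test compound at a single concentration. Step 3: incubate 48 h. Step 4: record percent growth.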 Unmarked numbers belong to inactive results. The source made the active and inactive calls. How the source made its calls: active means growth percent below 10; inactive means the rest.

How the values were obtained:
Test in all cases: NCI-60 one-dose screen, 48 h (100 = growth as untreated, 0 = no growth, -100 = all killed)
Conditions in all cases: 10 µM unless noted
NCI-H23 lung = test system: NCI-H23 lung
NCI-H226 lung = test system: NCI-H226 lung
NCI-H322M lung = test system: NCI-H322M lung
HOP-62 NSCLC = test system: HOP-62 NSCLC
NCI-H460 lung = test system: NCI-H460 lung
HOP-92 NSCLC = test system: HOP-92 NSCLC
NCI-H522 lung = test system: NCI-H522 lung
A549/ATCC NSCLC = test system: A549/ATCC NSCLC
786-0 renal = test system: 786-0 renal
COLO 205 colon = test system: COLO 205 colon
DU-145 prostate = test system: DU-145 prostate
K-562 leukemia = test system: K-562 leukemia
MALME-3M melanoma = test system: MALME-3M melanoma
MDA-MB-231 breast = test system: MDA-MB-231 breast
RXF 393 renal = test system: RXF 393 renal
SF-268 CNS = test system: SF-268 CNS
SF-295 CNS = test system: SF-295 CNS
SF-539 CNS = test system: SF-539 CNS
UACC-257 melanoma = test system: UACC-257 melanoma
M14 melanoma = test system: M14 melanoma

Row | SMILES | growth (NCI-H23 lung) | growth (NCI-H226 lung) | growth (NCI-H322M lung) | growth (HOP-62 NSCLC) | growth (NCI-H460 lung) | growth (HOP-92 NSCLC) | growth (NCI-H522 lung) | growth (A549/ATCC NSCLC) | growth (786-0 renal) | growth (COLO 205 colon) | growth (DU-145 prostate) | growth (K-562 leukemia) | growth (MALME-3M melanoma) | growth (MDA-MB-231 breast) | growth (RXF 393 renal) | growth (SF-268 CNS) | growth (SF-295 CNS) | growth (SF-539 CNS) | growth (UACC-257 melanoma) | growth (M14 melanoma)
1 | CC(=O)Oc1c(Cl)cccc1-c1ccccc1 | 111% | 98.9% | 92.7% | 103% | 102% | 94.8% | 94.3% | 89.9% | 104% | 111% | 104% | 101% | 111% | 98.4% | 110% | 95.1% | 103% | 104% | 87.6% | 108%
2 | N#CCCN1C(=O)CCC1C(=O)O (stereo not drawn) | 109% | 113% | 112% | 119% | 107% | 109% | 85% | 103% | 107% | 115% | 114% | 96.8% | 114% | 129% | 115% | 97.3% | 101% | 104% | 93.4% | 104%
3 | Cc1ccc(S(=O)(=O)NC(=O)NCCSSCCNC(=O)NS(=O)(=O)c2ccc(C)cc2)cc1 | 102% | 91% | 101% | 105% | 103% | 92.2% | 94.9% | 100% | 104% | 129% | 110% | 103% | 97.3% | 116% | 102% | 102% | 95.3% | 87.5% | 89.1% | 111%
4 | OCC1CCC(O)C(CO)N1 (stereo not drawn) | 110% | 104% | 113% | 101% | 107% | 119% | 103% | 94.2% | 109% | 95% | 113% | 116% | 106% | 106% | 107% | 106% | 91% | 87.9% | 110% | 96.5%
5 | O=c1cc(Cl)nc2ccccn12 | 98.8% | 106% | 107% | 103% | 106% | 94% | 99.7% | 107% | 108% | 127% | 110% | 110% | 117% | 120% | 106% | 112% | 106% | 102% | 107% | 107%
6 | CC(=O)NC(CCC(=O)c1ccccc1)C(=O)O (stereo not drawn) | 101% | 91.1% | 98.5% | 76.2% | 102% | 97.6% | 90.2% | 63.3% | 87.9% | 108% | 107% | 108% | 96.6% | 107% | 105% | 101% | 101% | 91.2% | 76.7% | 90.9%
7 | CCOC(=O)c1cc(Cl)c(O)c(Cl)c1 | 103% | 103% | 117% | 106% | 108% | 109% | 103% | 100% | 107% | 99.6% | 104% | 121% | 114% | 106% | 116% | 97.7% | 103% | 106% | 109% | 105%
8 | Cc1cc(C(=O)c2ccccc2)cc(C)c1O | 98.2% | 99.2% | 101% | 95.2% | 110% | 74.3% | 104% | 102% | 100% | 103% | 113% | 94.7% | 94.1% | 124% | 116% | 102% | 107% | 90.4% | 115% | 103%
9 | CCNC(=O)OCCc1c2ccccc2nc2ccccc12 | 111% | 106% | 108% | 109% | 108% | 13.4% | 94.3% | 101% | 112% | 124% | 122% | 88.2% | 126% | 119% | 97.4% | 109% | 127% | 109% | 112% | 120%
10 | CC(C)C1CCC(C)C(O)C1 (stereo not drawn) | 110% | 102% | 105% | 95.3% | 108% | 102% | 92.8% | 88.7% | 105% | 111% | 106% | 103% | 109% | 93.9% | 108% | 100% | 100% | 100% | 85.6% | 101%
11 | CCOC(=O)CSCCC#N | 95.3% | 98.3% | 101% | 82.3% | 106% | 102% | 96.3% | 101% | 93.5% | 107% | 108% | 112% | 106% | 110% | 97.8% | 101% | 94.7% | 92.2% | 95.4% | 94.9%
12 | NC(=O)OCCO | 99.3% | 99.5% | 97% | 105% | 110% | 102% | 96.1% | 99.7% | 95% | 113% | 104% | 82.9% | 84.7% | 109% | 110% | 97.7% | 106% | 108% | 95.6% | 94.6%
13 | CC1=CC(=Nc2ccc(N(C)C)cc2)C=C(C)C1=O | 66.2% | 83.5% | 95.8% | 86% | 102% | 48.6% | 94.4% | 77.9% | 95% | -14.5% (active) | 101% | 75.1% | 92.6% | 64% | 65.1% | 88.6% | 97.3% | – | 77.5% | 91.9%
14 | O=C(O)Cc1ccc(Cl)cc1 | 114% | 96% | 108% | 86.9% | 107% | 38.8% | 101% | 120% | 93.7% | 107% | 107% | 53.6% | 102% | 102% | 125% | 105% | 97.5% | 99.4% | 111% | 93.1%
15 | O=C(Nc1ccc([N+](=O)[O-])cc1)C(=O)Nc1ccc([N+](=O)[O-])cc1 | 100% | 96.9% | 101% | 81% | 103% | 95.4% | 77.3% | 67.7% | 110% | 101% | 110% | 106% | 105% | 98.1% | 109% | 100% | 102% | – | 77.7% | 104%
16 | CCCCCC#CC(=O)O | 109% | 107% | 98.7% | 98.2% | 110% | 83.6% | 90.6% | 97% | 99% | 107% | 132% | 103% | 99.9% | 110% | 125% | 110% | 103% | 103% | 104% | 120%
